MenB inh: M. tuberculosis MenB inhibitors, primary screen, biochemical, absorbance | 1,4-dihydroxy-2-naphthoyl-CoA synthase (Mycobacterium tuberculosis (strain ATCC 25618 / … | MenB enzyme assay, absorbance read-out | inhibition, % (test concentration not listed) | actives 0.43% (n = 100,000) | AID 540299, 2011; in the data active means inhibition above about 21%, passing the limit was not always enough
MbtI inh: MbtI salicylate synthase inhibitors, primary screen, biochemical, fluorescence intensity. AID 493033, 2011. inhibition, % (no concentration beside the values). P9WFX0. actives 0.89% (n = 100,000). purified MbtI enzyme, fluorescence intensity read-out; in the data active means inhibition mostly above about 56%, no sharp cut-off; inactive means mostly below about 77%
AID504770: growth inhibition of E. coli YBA685, primary screen, V. cholerae RctB inhibitors; actives 0.27% (n = 130,000); E. coli YBA685 rctB-dependent plasmid, OD600 growth, 3 h; stronger effect = lower value; z-score (test concentration not listed); in the data active means z-score below about -2, passing the limit was not always enough
PV pol inh: poliovirus RdRp elongation inhibitors, primary screen, biochemical, fluorescence polarization, total intensity; % elongation, % (compound at 16.7 µg/mL); actives 0.66% (n = 150,000); Genome polyprotein (Poliovirus type 1 (strain Mahoney)), P03300; poliovirus polymerase elongation; stronger effect = lower value; in the data active means % elongation below about 90%
Target sequence (P03300 1749-2209 limits assumed): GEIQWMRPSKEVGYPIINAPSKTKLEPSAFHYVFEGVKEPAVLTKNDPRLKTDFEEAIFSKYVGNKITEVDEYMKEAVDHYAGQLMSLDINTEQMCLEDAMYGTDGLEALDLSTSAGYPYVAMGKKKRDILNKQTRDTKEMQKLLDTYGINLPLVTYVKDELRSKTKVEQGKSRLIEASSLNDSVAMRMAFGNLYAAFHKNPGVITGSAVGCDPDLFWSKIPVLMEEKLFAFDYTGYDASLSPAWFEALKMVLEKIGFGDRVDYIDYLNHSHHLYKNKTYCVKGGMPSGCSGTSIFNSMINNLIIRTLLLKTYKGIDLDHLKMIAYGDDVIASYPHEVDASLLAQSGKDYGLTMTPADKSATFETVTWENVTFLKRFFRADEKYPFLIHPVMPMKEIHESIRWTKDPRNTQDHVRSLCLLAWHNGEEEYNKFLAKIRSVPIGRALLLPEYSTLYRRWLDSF
* hit, by the source's call; i = inactive; / = no result shown; ! = a repeat was not active. Only some compounds are listed: those with a hit (about 1.5% of all), similar ones and a draw of the others.

SMILES | MenB inh | MbtI inh | AID504770 | PV pol inh
O=C1N(Cc2ccccc2)C(c2ccccc2)C1(F)F (stereo not given) | / | -1 | 0.75 | 101
CN(C)C=NC(=S)c1sccc1CSc1ccc(Cl)cc1 | -26 | 74* | 1.8 | 106
N#CC(C#N)=Cc1cc2c(cc1Br)OCO2 | -43 | 86 | 0.85 | 70*
Cc1ccc(/C=C2/NC(=O)N(Cc3ccc(Br)cc3)C2=O)o1 | -26 | 63 | 2 | 102
S=C(c1c[nH]c2ccccc12)N1CCCC1 | -30 | -2 | 0.25 | 102
N#Cc1ccccc1NC(=O)C1CCC1 | -6 | -10 | 0.95 | 105
O=C1NC(=O)C(=C2CCCCC2)S1 | -36 | 86* | 0.15 | 105
Cc1ccc2nc3sc(C(=O)O)c(N)c3cc2c1 | -41 | 46 | 0.15 | 103
O=S1(=O)N=C2CCCCCN2C(c2ccc(Br)cc2)N1 (stereo not given) | 4 | -4 | -0.15 | 22*
COc1ccc(-c2noc(-c3ccc(NC4CCCC4)c([N+](=O)[O-])c3)n2)cc1OC | / | / | / | 79*
CCOc1ccc(/C=N/O)cc1 | 26* | 10 | 0.6 | 104
O=C(NCc1ccccc1)c1cnn2c(C(F)(F)F)cc(-c3ccco3)nc12 | -65 | 15 | -0.8 | 103
COc1ccccc1NS(=O)(=O)c1ccc2oc(=S)n(CN(C)CCC#N)c2c1 | -18 | 5 | -0.3 | 85*
CCNS(=O)(=O)c1ccc(NC(=O)c2nc3nc(C)cc(C(F)F)n3n2)cc1 | -14 | -4 | -1 | 100
O=C(Nc1ccccc1)N1CC2CCCN2c2ccccc21 (stereo not given) | 15 | 2 | -1.2 | 100
O=C(CCn1c(=O)oc2ccccc21)Oc1cccc(Cl)c1 | / | / | 0.6 | /
Cc1c(-c2cccc(Cl)c2)nc2ccccc2c1C(=O)N1CC(C)OC(C)C1 (stereo not given) | / | -3 | -0.6 | 98
N#CC(C(=O)COc1ccccc1)c1ccccc1 (stereo not given) | -10 | 54* | -1.4 | 102
COC(=O)C(C#N)c1nc2ccccc2nc1Cl (stereo not given) | -24 | 0 | -0.3 | 83*
CCOc1ccc(-n2c(N)c(C(=O)N3CCN(C)CC3)sc2=S)cc1 | -43 | 0 | 0.45 | 99
CC1=NN(c2ccccc2)C(=O)C1(C)N (stereo not given) | -10 | -1 | 0.95 | 105
COc1ccc(C(=O)n2ncc(C#N)c2N)cc1 | -3 | -5 | 0.05 | 96
CCN1CCc2c(sc(NC(=O)c3ccc(S(=O)(=O)N4CCCC4)cc3)c2C(N)=O)C1 | -60 | -2 | -1.7 | 110
Cc1ccc(N=NN(C)C)cc1 | / | / | -6.7* | /
C=CCN(CC=C)C(=O)C[n+]1ccc(C(N)=O)cc1 | -15 | 0 | -4* | 103
SMILES | MenB inh | MbtI inh | AID504770 | PV pol inh
COc1cc(OC)cc(C(=O)NC2C3CC4CC(C3)CC2C4)c1 (stereo not given) | / | -10 | -0.85 | 101
NC(=S)NCCc1ccccc1 | -50 | 83* | -0.25 | 86*
N#CC(C#N)=NNc1ccc(SC(F)F)cc1 | -259 | 18 | -3.4* | 95
CN(C)[C@@H]1C(=O)C(C(=O)NCN2CCCC2)=C(O)[C@@]2(O)C(=O)C3=C(O)c4c(O)cccc4[C@@](C)(O)C3CC12 (stereo not given in full) | -4 | -10 | / | 96
CCOC(=O)c1cnc2ccc(OCC)cc2c1NCCCN1CCOCC1 | 2 | / | -0.2 | 89*
COc1ccc(CCNC2=CC(=O)OC23CCCCC3)cc1OC | 3 | / | 1.8 | 72*
CCS(=O)c1ccccc1C(=O)NCc1ccc(C)cc1 (stereo not given) | -28 | 100* | -0.75 | 100
CN(C)[C@@H]1C(=O)C(C(N)=O)=C(O)[C@@]2(O)C(=O)C3=C(O)c4c(O)ccc(Cl)c4[C@@](C)(O)[C@H]3C[C@@H]12 | 0 | i | -3.6* | 100
O=C(O)/C=C/C(=O)c1ccc(C2CCCCC2)cc1 | / | / | 2.5 | /
Cc1cc(OC(C)C(=O)O)cc(C)c1Cl (stereo not given) | -46 | -2 | -0.55 | 102
COC(=O)C1=C(C)N(c2ccc(C)cc2)C(=O)/C1=C\c1ccc2c(c1)OCO2 | -1 | 4 | 1.5 | 104
Cn1cnnc1SCc1ccc(C(=O)n2ncc(C#N)c2N)cc1 | -4 | -10 | -0.9 | 88*
Cc1ccc(CSc2nc(N)cc(N)n2)cc1 | 36* | 4 | -0.35 | 101
O=C1Nc2ccccc2-c2ccccc2N1 | 8 | 111 | -0.25 | 101
COc1ccc(N2CCN(/C=C3\C(=O)N(c4ccc(C)cc4)C(=O)c4ccccc43)CC2)cc1 | -23 | 52 | -0.4 | 97
NC(=O)c1cc2c([nH]c1=O)CCCCCCCCCC2 | 5 | 34 | 0.2 | 100
O=C(CC1Sc2ncnn2C1=O)Nc1ccccc1 (stereo not given) | -16 | 100* | -0.4 | 100
COc1cc2c(cc1OC)CC(C(=O)O)NC2 (stereo not given) | 32* | -2 | 1 | 103
Cc1ccc(N=C2NC(=O)/C(=C\c3cccs3)S2)c(C)c1 | / | / | 0.5 | /

Screening results as filed in PubChem.
